Assay outcomes as filed in PubChem BioAssay.
Sampled rows, rich in hits. Any-hit rate of the full collection: about 3%.
aSyn 5UTR inh – MLPCN primary screen, SNCA 5' untranslated region; alpha-synuclein 5'UTR reporter, inhibitor activity; inhibition, % (tested at 7.5 µM); actives 0.82% (n = 300,000); in the data active = inhibition above about 60%;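 also: H4 neuroglioblastoma cells stably carrying SNCA 5'UTR luciferase fusion; 0% = DMSO wells and 100% = positive control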
KLF5 inh – KLF5 expression inhibitors, primary screen, DLD-1 cells, luminescence; DLD-1 KLF5 promoter-luciferase reporter; inhibition, % at 5 µM; actives 0.23% (n = 290,000);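 active = inhibition above a per-plate limit of that plate's mean compound inhibition plus 3 SD, cut at about 60% in these data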;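 also: 0% = DMSO wells and 100% = LY294002 at 200 µM; higher means less KLF5 promoter-driven luciferase light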
CSC inhib – cancer stem cell viability inhibitors, primary screen, luminescence; actives 1.1% (n = 300,000); cancer stem cell-like cells viability; AID 2717, 2010; inhibition, % at 7.5 µM; in the data active = inhibition above about 75%; tested in HMLE shEcad cells
SKKanGAS inh – S. pyogenes SKKanGAS growth inhibitors in kanamycin, primary screen, streptokinase expression inhibitor project, SKKanGAS strain, BacTiter-Glo luminescence; 6 h; inhibition, % at 7.5 µM; actives 1.3% (n = 300,000);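 active = mean replicate score, as percent of positive control median, at least 50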;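 also: strain carries kanamycin resistance gene driven by streptokinase promoter and grows in 40 µg/ml kanamycin; loss of luminescence reflects streptokinase promoter inhibition or plain growth inhibition; 0% = median of DMSO wells and 100% = positive control at its reference dose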
IEC-6 tox – cytotoxicity in IEC-6 intestinal epithelial cells, primary screen, cytotoxicity control for KLF5 inhibitor project, cell-based, luminescence | IEC-6 cytotoxicity, luminescence viability | inhibition, % at 5 µM | actives 0.78% (n = 290,000) | AID 1825, 2009;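 also: 0% = plate median of test compound wells and 100% = cytotoxic reference compound wells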
IEC-6 cytotox cf – cytotoxic compounds in IEC-6 epithelial cells, confirmation, cytotoxicity control, cell-based, luminescence | actives 63% (n = 1,900) | shares compounds with IEC-6 tox | inhibition, % at 5 µM | IEC-6 rat intestinal epithelial viability;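 also: 0% = vehicle and 100% = reference cytotoxic drug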
Starred values were filed as active, the others as inactive; i = inactive; · = no result shown; ! = a repeat was not active. Rule as the data show it, unless noted: active = inhibition above about 22%; inactive = the rest.

SMILES	aSyn 5UTR inh	KLF5 inh	CSC inhib	SKKanGAS inh	IEC-6 tox	IEC-6 cytotox cf
COc1cccc2sc(NN)nc12	-46.1	-17.9	14.0	4.6	10.1	·
Cc1ccc(S(=O)(=O)c2cc3cc(Br)ccc3oc2=O)cc1	-41.7	-13.4	15.1	-0.5	0.1	·
COc1ccc(OC)c(NC(=O)C2CCCN(S(C)(=O)=O)C2)c1 (stereo not given)	8.7	-67.8	-16.7	2.1	-8.3	·
COC(=O)C(Cc1ccccc1)NC(=O)CC(C)CC(=O)Nc1ccc(C)cc1 (stereo not given)	4.5	-20.5	-6.9	-5.3	2.4	·
NCCNc1ccc(C(=O)N2c3ccccc3Sc3ccccc32)cc1[N+](=O)[O-]	0.7	19.2	91.8*	-2.1	35.3*	23.8*
COc1ccccc1/C=N/NC(=O)c1cc2c(OC)c(OC)ccc2[nH]1	-61.4	57.2	38.1	-5.4	46.8*	14.8
CCOc1ccc(/C=N/NC(=O)c2ccccc2O)cc1CN1CC2CC(C1)c1cccc(=O)n1C2 (stereo not given)	·	·	7.6	·	·	·
O=C(COc1ccccc1)Nc1nnc(-c2ccc(Cl)cc2)o1	2.1	1.4	12.1	43.5	-1.2	·
O=C(c1ccc([N+](=O)[O-])cc1)N1CCN(Cc2ccccc2[N+](=O)[O-])CC1	8.8	7.6	·	2.8	1.9	·
N#CCCN(Cc1cccnc1)C(=S)NC1CC2C=CC1C2 (stereo not given)	4.9	-12.3	·	-7.0	1.4	·
Cc1ccc(N(C)S(=O)(=O)c2ccc(-c3cc(C)no3)s2)cc1	-38.1	35.4	-20.2	-2.5	41.3*	4.8
CCCC(=O)N(c1ccc(OCC)cc1)S(=O)(=O)c1ccc2c3c(cccc13)C(=O)N2C	-3.0	-33.6	11.4	6.8	-6.3	·
Cc1ccc2nsnc2c1NC(=O)c1ccc([N+](=O)[O-])o1	-173.5	6.2	63.4	4.9	96.2*	28.3*
COC(=O)c1ccc(CSc2nc3ccc(C)cc3[nH]2)o1	-11.8	-4.0	-10.0	-13.5	1.9	·
Cc1ccc(Nc2nc(N/N=C/c3c[nH]c4ccccc34)nc(N3CCOCC3)n2)cc1	32.1	-30.3	·	11.5	90.1*	93.9*
Cc1csc2sc(-c3ccnc(SCC(=O)NCc4ccccc4)n3)c(C)c12	15.0	51.7	47.5	18.1	74.3*	65.5*
Cn1cnc2c(=O)sc3ccccc3c21	-17.5	·	-18.2	-3.6	·	·
CN(C)c1nc(=NCc2ccco2)ss1	-4.3	-5.1	19.0	38.4	97.3*	30.5*
CC(C)c1ccc(Nc2ncccc2C(=O)O)cc1	-100.7	-186.0	28.4	-3.9	58.5*	26.3*
COC(=O)c1ccc(NC(=O)Cn2c(-c3nonc3N)nc3ccccc32)cc1	1.5	-22.3	9.1	5.1	2.4	·
CCCCN(C(=S)Nc1cccc(C)c1C)c1c(N)n(CCC)c(=O)[nH]c1=O	-14.8	-31.9	-27.9	-3.5	6.2	·
CCOc1ccc2nc(SCC(=O)NCc3ccc(S(N)(=O)=O)cc3)[nH]c2c1	-12.9	-22.1	-12.9	-12.7	-1.3	·
COc1cc(/C=C/C(=O)c2ccc3c(c2)OCCO3)cc(Br)c1OCC(=O)N(C)C	i	43.3	·	19.5	24.2*	16.8
Cn1c(Cl)cnc1C1CC(=O)c2cc(Cl)ccc2O1 (stereo not given)	32.8	-9.8	45.8	-11.4	69.6*	9.2
OCC1(CCOc2ccccc2)CCN(Cc2cn[nH]c2-c2ccc(F)cc2)CC1	16.8	-4.8	1.2	14.7	-4.3	·
SMILES	aSyn 5UTR inh	KLF5 inh	CSC inhib	SKKanGAS inh	IEC-6 tox	IEC-6 cytotox cf
O=C(O)c1nn(CCOc2cccc(Cl)c2)c(=O)c2ccccc12	9.8	-16.4	9.0	-3.7	-6.6	·
COc1ccc(/C=N/Nc2nnc(C)n2N)cc1OC	-22.8	10.1	-3.7	0.9	101.6*	4.0
CC(=O)/C(C#N)=C1\NC(=O)C(Cc2ccccc2C)S1 (stereo not given)	31.5	40.2	45.6	11.5	70.9*	46.6*
CC(C)OC(=O)c1ccc2nc3ccccc3nc2c1	34.8	-150.0	16.2	14.5	24.2*	19.9
CN1CC(=O)N2C(c3cccc([N+](=O)[O-])c3)c3[nH]c4ccccc4c3C[C@H]2C1=O (stereo not given in full)	17.1	32.4	10.0	-2.7	34.1*	14.1
CCCN1CNc2c(c(=O)[nH]c(=S)n2CCc2ccc(OC)c(OC)c2)C1	0.6	0.6	3.5	0.7	5.0	·
O=C(CS(=O)c1ccc(F)cc1)N1CCOCC1 (stereo not given)	-4.3	5.3	11.8	-1.6	3.6	·
O=C(NC1CCCc2ccccc21)c1n[nH]c(=O)c2ccccc12 (stereo not given)	87.5*	1.8	27.5	-2.4	22.8*	34.2*
CCCCn1c(N)c(N(CCOC)C(=O)CCCc2cccs2)c(=O)[nH]c1=O	-2.1	·	-7.2	0.9	·	·
COC(=O)N/N=C/c1cc(Br)ccc1O	-18.8	-20.6	1.4	-5.3	1.7	·
Cc1cccc(N2CCN(C(=O)c3cc(S(=O)(=O)N4CCCC4)cn3C)CC2)c1C	35.1	42.6	50.2	-10.8	52.1*	15.5
C/C(=N\NC(=O)c1ccc(Cl)c(Cl)c1)c1ccccn1	28.0	49.6	81.5*	91.9*	41.5*	96.6*
Cc1onc(-c2ccccc2)c1-c1nnc(CN2CCN(S(=O)(=O)c3ccccc3)CC2)o1	·	·	-2.1	·	·	·
COc1ccc(/C=N/NC(=O)c2cc3c(OC)ccc(OC)c3[nH]2)cc1O	68.3*	59.5	73.8	-0.7	40.1*	19.6
COc1ccc(OCC(O)CNC(C)c2ccccc2)cc1 (stereo not given)	13.5	-11.9	4.6	-0.2	6.9	·
O=C(CSc1nc2ccccc2c(=O)[nH]1)Nc1ccccc1C(F)(F)F	10.3	-12.7	12.1	3.2	29.3*	18.1
COc1ccc(F)cc1Cn1nc(C(=O)O)c2ccccc2c1=O	6.1	-0.4	-10.6	-2.6	36.4*	21.3
O=C(N/N=C/c1ccccc1Cl)c1[nH]c2ccc(Br)cc2c1-c1ccccc1	70.8*	13.4	68.0	18.8	56.2*	69.7*
O=C(O)c1ccc(N=N/C(=N\Nc2ccc(C(=O)O)cc2)c2ccccc2)cc1	-14.8	·	15.3	22.3	·	·
CC[n+]1c(/C=C/N(C)c2ccccc2)n(-c2ccccc2)c2ccc(-c3nc4ccccc4s3)cc21	120.4*	29.2	101.9*	98.8*	58.5*	11.9
NNC(=O)c1cc2sccc2s1	-79.5	22.1	20.4	32.1	63.3*	6.1
Cn1cccc1/C=N\NC(=O)C1COc2ccc(C(C)(C)C)cc2O1 (stereo not given)	-5.0	7.8	-0.2	0.9	-4.3	·
C=CCN(CC=C)S(=O)(=O)c1ccc2nc(NC(=O)C(C)C)sc2c1	·	39.7	65.8	·	54.3*	46.5*
